Measurements reported in paper PMC11062922 (Nature Chemical Biology, 2023).

Assays:
[1] = test system: AURKA; conditions: compound concentrations:3nM, 10nM, 30nM, 100nM, 300nM, 1000nM, 3000nM, 30000nM,R2:0.99130699388271104,slope:0.94634188293278299,EC50 Standard Error, by the legend:Standard error of the EC50 estimation as provided by the drc package.
[2] = test system: AURKB; conditions: compound concentrations:3nM, 10nM, 30nM, 100nM, 300nM, 1000nM, 3000nM, 30000nM,R2:0.99833060468955204,slope:0.90064720888108796,EC50 Standard Error, by the legend:Standard error of the EC50 estimation as provided by the drc package.
[3] = test system: BCR; conditions: compound concentrations:3nM, 10nM, 30nM, 100nM, 300nM, 1000nM, 3000nM, 30000nM,R2:0.97560136182595103,slope:1.05645406378656,EC50 Standard Error, by the legend:Standard error of the EC50 estimation as provided by the drc package.
[4] = test system: BMP2K; conditions: compound concentrations:3nM, 10nM, 30nM, 100nM, 300nM, 1000nM, 3000nM, 30000nM,R2:0.98755156955359502,slope:1.4167647234137799,EC50 Standard Error, by the legend:Standard error of the EC50 estimation as provided by the drc package.
[5] = test system: BMPR2; conditions: compound concentrations:3nM, 10nM, 30nM, 100nM, 300nM, 1000nM, 3000nM, 30000nM,R2:0.93324573239730002,slope:2.2231806087315,EC50 Standard Error, by the legend:Standard error of the EC50 estimation as provided by the drc package.
[6] = test system: CCNH; conditions: compound concentrations:3nM, 10nM, 30nM, 100nM, 300nM, 1000nM, 3000nM, 30000nM,R2:0.984368608654974,slope:1.5961170242536,EC50 Standard Error, by the legend:Standard error of the EC50 estimation as provided by the drc package.
[7] = test system: CHEK1; conditions: compound concentrations:3nM, 10nM, 30nM, 100nM, 300nM, 1000nM, 3000nM, 30000nM,R2:0.99154934454702504,slope:1.2455496028398201,EC50 Standard Error, by the legend:Standard error of the EC50 estimation as provided by the drc package.
[8] = test system: EPHA1; conditions: compound concentrations:3nM, 10nM, 30nM, 100nM, 300nM, 1000nM, 3000nM, 30000nM,R2:0.96586410409124401,slope:0.42399886433003398,EC50 Standard Error, by the legend:Standard error of the EC50 estimation as provided by the drc package.
[9] = test system: EPHA7; conditions: compound concentrations:3nM, 10nM, 30nM, 100nM, 300nM, 1000nM, 3000nM, 30000nM,R2:0.88780253900259998,slope:1.37394463734268,EC50 Standard Error, by the legend:Standard error of the EC50 estimation as provided by the drc package.
[10] = test system: FER; conditions: compound concentrations:3nM, 10nM, 30nM, 100nM, 300nM, 1000nM, 3000nM, 30000nM,R2:0.99765697857562097,slope:1.03588430141815,EC50 Standard Error, by the legend:Standard error of the EC50 estimation as provided by the drc package.
[11] = test system: FLT3; conditions: compound concentrations:3nM, 10nM, 30nM, 100nM, 300nM, 1000nM, 3000nM, 30000nM,R2:0.96575906270431899,slope:1.4210084972678201,EC50 Standard Error, by the legend:Standard error of the EC50 estimation as provided by the drc package.
[12] = test system: FLT4; conditions: compound concentrations:3nM, 10nM, 30nM, 100nM, 300nM, 1000nM, 3000nM, 30000nM,R2:0.97672359479992199,slope:1.0836870062150401,EC50 Standard Error, by the legend:Standard error of the EC50 estimation as provided by the drc package.
[13] = test system: INCENP; conditions: compound concentrations:3nM, 10nM, 30nM, 100nM, 300nM, 1000nM, 3000nM, 30000nM,R2:0.98280014886482903,slope:1.1847745210473,EC50 Standard Error, by the legend:Standard error of the EC50 estimation as provided by the drc package.
[14] = test system: IRAK4; conditions: compound concentrations:3nM, 10nM, 30nM, 100nM, 300nM, 1000nM, 3000nM, 30000nM,R2:0.93116388715812703,slope:1.4824347437463801,EC50 Standard Error, by the legend:Standard error of the EC50 estimation as provided by the drc package.
[15] = test system: MAP3K11; conditions: compound concentrations:3nM, 10nM, 30nM, 100nM, 300nM, 1000nM, 3000nM, 30000nM,R2:0.99429213742215306,slope:0.76505348781975802,EC50 Standard Error, by the legend:Standard error of the EC50 estimation as provided by the drc package.
[16] = test system: MAP4K2; conditions: compound concentrations:3nM, 10nM, 30nM, 100nM, 300nM, 1000nM, 3000nM, 30000nM,R2:0.97693743702181501,slope:1.5044165115380901,EC50 Standard Error, by the legend:Standard error of the EC50 estimation as provided by the drc package.
[17] = test system: MARK2; conditions: compound concentrations:3nM, 10nM, 30nM, 100nM, 300nM, 1000nM, 3000nM, 30000nM,R2:0.98471401601648001,slope:1.6013857186590299,EC50 Standard Error, by the legend:Standard error of the EC50 estimation as provided by the drc package.
[18] = test system: MARK3; conditions: compound concentrations:3nM, 10nM, 30nM, 100nM, 300nM, 1000nM, 3000nM, 30000nM,R2:0.98601648224136496,slope:1.5139039229536799,EC50 Standard Error, by the legend:Standard error of the EC50 estimation as provided by the drc package.
[19] = test system: MARK4; conditions: compound concentrations:3nM, 10nM, 30nM, 100nM, 300nM, 1000nM, 3000nM, 30000nM,R2:0.98999073963654005,slope:9.1146195696381707,EC50 Standard Error, by the legend:Standard error of the EC50 estimation as provided by the drc package.
[20] = test system: NEK1; conditions: compound concentrations:3nM, 10nM, 30nM, 100nM, 300nM, 1000nM, 3000nM, 30000nM,R2:0.97961263644427599,slope:0.99029629152452003,EC50 Standard Error, by the legend:Standard error of the EC50 estimation as provided by the drc package.

TAK659
EC50 [1]: 1280 nM
Kd ([1]; read-out: apparent Kd): 590 nM
EC50 [2]: 161 nM
Kd ([2]; read-out: apparent Kd): 86.7 nM
EC50 [3]: 1020 nM
Kd ([3]; read-out: apparent Kd): 528 nM
EC50 [4]: 537 nM
Kd ([4]; read-out: apparent Kd): 456 nM
EC50 [5]: 325 nM
Kd ([5]; read-out: apparent Kd): 257 nM
EC50 [6]: 1730 nM
Kd ([6]; read-out: apparent Kd): 1580 nM
EC50 [7]: 149 nM
Kd ([7]; read-out: apparent Kd): 133 nM
EC50 [8]: 2910 nM
Kd ([8]; read-out: apparent Kd): 1000 nM
EC50 [9]: 810 nM
Kd ([9]; read-out: apparent Kd): 617 nM
EC50 [10]: 316 nM
Kd ([10]; read-out: apparent Kd): 202 nM
EC50 [11]: 507 nM
Kd ([11]; read-out: apparent Kd): 313 nM
EC50 [12]: 564 nM
Kd ([12]; read-out: apparent Kd): 308 nM
EC50 [13]: 150 nM
Kd ([13]; read-out: apparent Kd): 150 nM
EC50 [14]: 718 nM
Kd ([14]; read-out: apparent Kd): 675 nM
EC50 [15]: 9090 nM
Kd ([15]; read-out: apparent Kd): 7190 nM
EC50 [16]: 595 nM
Kd ([16]; read-out: apparent Kd): 459 nM
EC50 [17]: 837 nM
Kd ([17]; read-out: apparent Kd): 762 nM
EC50 [18]: 680 nM
Kd ([18]; read-out: apparent Kd): 670 nM
EC50 [19]: 1050 nM
Kd ([19]; read-out: apparent Kd): 1050 nM
EC50 [20]: 589 nM
Kd ([20]; read-out: apparent Kd): 529 nM
